Key:
[1] = biological target: Serine/threonine-protein kinase PAK 6 (Homo sapiens) (UniProt Q9NQU5); conditions: at 1 µM;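 further: values are mean percent inhibition of PAK6 kinase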
[2] = test system: Tyrosine-protein kinase ABL1 (Homo sapiens), P00519 [E255K]; conditions: at 0.1 µM
[3] = test system: Tyrosine-protein kinase ABL1 (Homo sapiens), P00519 [E255K]; conditions: at 1 µM
[4] = test system: Tyrosine-protein kinase ABL1 (Homo sapiens), P00519 [H396P]; conditions: at 0.1 µM
[5] = test system: Tyrosine-protein kinase ABL1 (Homo sapiens), P00519 [H396P]; conditions: at 1 µM
[6] = test system: Tyrosine-protein kinase ABL1 (Homo sapiens), P00519 [M351T]; conditions: at 0.1 µM
[7] = test system: Tyrosine-protein kinase ABL1 (Homo sapiens), P00519 [M351T]; conditions: at 1 µM
[8] = test system: Tyrosine-protein kinase ABL1 (Homo sapiens), P00519 [Q252H]; conditions: at 0.1 µM
[9] = test system: Tyrosine-protein kinase ABL1 (Homo sapiens), P00519 [Q252H]; conditions: at 1 µM
[10] = test system: Tyrosine-protein kinase ABL1 (Homo sapiens), P00519 [T315I]; conditions: at 0.1 µM
[11] = test system: Tyrosine-protein kinase ABL1 (Homo sapiens), P00519 [T315I]; conditions: at 1 µM
[12] = test system: Tyrosine-protein kinase ABL1 (Homo sapiens), P00519 [Y253F]; conditions: at 0.1 µM
[13] = test system: Tyrosine-protein kinase ABL1 (Homo sapiens), P00519 [Y253F]; conditions: at 1 µM
[14] = biological target: Tyrosine-protein kinase ABL1 (Homo sapiens) (UniProt P00519); conditions: at 0.1 µM
[15] = biological target: Tyrosine-protein kinase ABL1 (Homo sapiens) (UniProt P00519); conditions: at 1 µM
[16] = biological target: ALK tyrosine kinase receptor (Homo sapiens) (UniProt Q9UM73); conditions: at 0.1 µM
Chain of ALK tyrosine kinase receptor (Homo sapiens) (Q9UM73 19-1620 limits assumed): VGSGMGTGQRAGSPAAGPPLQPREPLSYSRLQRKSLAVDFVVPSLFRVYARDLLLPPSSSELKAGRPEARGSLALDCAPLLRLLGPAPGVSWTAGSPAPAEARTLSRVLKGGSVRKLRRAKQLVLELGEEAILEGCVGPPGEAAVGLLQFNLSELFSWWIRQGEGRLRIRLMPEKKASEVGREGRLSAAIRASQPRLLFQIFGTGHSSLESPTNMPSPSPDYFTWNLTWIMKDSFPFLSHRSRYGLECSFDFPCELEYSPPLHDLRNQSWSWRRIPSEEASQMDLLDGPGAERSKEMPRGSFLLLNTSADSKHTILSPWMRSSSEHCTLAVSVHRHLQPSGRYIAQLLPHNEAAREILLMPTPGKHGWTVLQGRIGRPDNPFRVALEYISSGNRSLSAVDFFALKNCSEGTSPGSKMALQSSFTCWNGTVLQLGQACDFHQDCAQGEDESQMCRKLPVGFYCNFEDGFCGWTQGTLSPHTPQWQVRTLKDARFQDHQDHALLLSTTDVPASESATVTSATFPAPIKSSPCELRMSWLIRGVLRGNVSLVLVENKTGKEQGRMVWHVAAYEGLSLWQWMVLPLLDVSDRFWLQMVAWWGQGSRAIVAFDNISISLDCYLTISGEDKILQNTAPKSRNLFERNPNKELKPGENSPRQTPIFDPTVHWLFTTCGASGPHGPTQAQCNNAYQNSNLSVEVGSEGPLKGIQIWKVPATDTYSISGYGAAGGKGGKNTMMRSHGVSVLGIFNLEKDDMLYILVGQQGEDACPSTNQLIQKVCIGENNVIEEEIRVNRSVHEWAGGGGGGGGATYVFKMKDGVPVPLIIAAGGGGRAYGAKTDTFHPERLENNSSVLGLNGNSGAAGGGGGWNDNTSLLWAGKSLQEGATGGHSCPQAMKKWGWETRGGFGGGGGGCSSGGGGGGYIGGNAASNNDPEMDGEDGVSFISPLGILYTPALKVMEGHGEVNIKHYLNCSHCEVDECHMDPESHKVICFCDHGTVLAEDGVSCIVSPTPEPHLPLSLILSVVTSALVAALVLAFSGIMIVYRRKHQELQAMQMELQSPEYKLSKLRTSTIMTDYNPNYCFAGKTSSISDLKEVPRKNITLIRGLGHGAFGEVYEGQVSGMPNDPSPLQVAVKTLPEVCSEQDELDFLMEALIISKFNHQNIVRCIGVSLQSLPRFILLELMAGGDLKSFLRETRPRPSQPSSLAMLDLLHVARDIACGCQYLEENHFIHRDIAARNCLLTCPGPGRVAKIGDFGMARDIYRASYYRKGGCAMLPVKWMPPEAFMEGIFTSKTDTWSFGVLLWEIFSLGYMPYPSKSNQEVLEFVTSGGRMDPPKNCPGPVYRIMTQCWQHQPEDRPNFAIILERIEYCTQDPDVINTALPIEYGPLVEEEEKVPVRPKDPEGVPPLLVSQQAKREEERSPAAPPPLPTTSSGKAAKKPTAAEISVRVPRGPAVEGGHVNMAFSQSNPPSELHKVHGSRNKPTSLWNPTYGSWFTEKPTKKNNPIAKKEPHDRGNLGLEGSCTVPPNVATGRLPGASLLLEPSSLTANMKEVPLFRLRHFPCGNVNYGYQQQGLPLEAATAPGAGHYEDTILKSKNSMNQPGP

[17] = biological target: ALK tyrosine kinase receptor (Homo sapiens) (UniProt Q9UM73); conditions: at 1 µM
[18] = biological target: Tyrosine-protein kinase ABL2 (Homo sapiens) (UniProt P42684); conditions: at 0.1 µM
Chain of Tyrosine-protein kinase ABL2 (Homo sapiens) (P42684 whole entry): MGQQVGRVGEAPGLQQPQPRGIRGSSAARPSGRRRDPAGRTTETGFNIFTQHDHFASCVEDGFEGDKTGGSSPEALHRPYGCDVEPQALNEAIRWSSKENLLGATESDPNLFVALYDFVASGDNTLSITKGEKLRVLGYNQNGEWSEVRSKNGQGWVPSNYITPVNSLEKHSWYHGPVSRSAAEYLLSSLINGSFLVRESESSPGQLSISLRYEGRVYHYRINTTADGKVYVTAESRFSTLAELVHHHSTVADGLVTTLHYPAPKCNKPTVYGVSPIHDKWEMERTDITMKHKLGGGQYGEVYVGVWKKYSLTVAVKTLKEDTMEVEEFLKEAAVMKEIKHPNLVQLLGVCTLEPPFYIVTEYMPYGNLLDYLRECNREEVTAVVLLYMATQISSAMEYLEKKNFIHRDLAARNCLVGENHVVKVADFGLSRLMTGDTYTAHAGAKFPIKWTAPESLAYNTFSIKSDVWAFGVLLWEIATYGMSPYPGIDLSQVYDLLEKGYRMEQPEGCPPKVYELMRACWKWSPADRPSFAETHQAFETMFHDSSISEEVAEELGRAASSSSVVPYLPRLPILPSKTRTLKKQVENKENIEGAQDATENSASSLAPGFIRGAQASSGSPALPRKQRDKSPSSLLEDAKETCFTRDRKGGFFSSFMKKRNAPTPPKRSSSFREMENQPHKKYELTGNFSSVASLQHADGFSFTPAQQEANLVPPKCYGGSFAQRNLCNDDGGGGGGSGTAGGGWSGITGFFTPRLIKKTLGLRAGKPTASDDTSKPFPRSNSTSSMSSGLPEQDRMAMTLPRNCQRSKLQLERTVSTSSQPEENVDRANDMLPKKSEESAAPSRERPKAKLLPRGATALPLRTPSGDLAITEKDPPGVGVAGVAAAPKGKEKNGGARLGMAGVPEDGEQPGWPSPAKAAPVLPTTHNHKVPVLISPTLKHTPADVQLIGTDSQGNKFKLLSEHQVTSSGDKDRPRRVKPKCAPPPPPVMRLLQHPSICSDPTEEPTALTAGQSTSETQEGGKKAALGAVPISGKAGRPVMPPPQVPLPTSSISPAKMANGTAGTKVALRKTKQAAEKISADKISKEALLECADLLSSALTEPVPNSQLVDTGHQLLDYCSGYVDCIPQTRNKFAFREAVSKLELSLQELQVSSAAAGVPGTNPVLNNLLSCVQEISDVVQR

[19] = biological target: Tyrosine-protein kinase ABL2 (Homo sapiens) (UniProt P42684); conditions: at 1 µM
[20] = biological target: Tyrosine-protein kinase receptor UFO (Homo sapiens) (UniProt P30530); conditions: at 0.1 µM;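 further: values are mean percent inhibition of AXL from the GSK PKIS screen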
Chain of Tyrosine-protein kinase receptor UFO (Homo sapiens) (P30530 whole entry): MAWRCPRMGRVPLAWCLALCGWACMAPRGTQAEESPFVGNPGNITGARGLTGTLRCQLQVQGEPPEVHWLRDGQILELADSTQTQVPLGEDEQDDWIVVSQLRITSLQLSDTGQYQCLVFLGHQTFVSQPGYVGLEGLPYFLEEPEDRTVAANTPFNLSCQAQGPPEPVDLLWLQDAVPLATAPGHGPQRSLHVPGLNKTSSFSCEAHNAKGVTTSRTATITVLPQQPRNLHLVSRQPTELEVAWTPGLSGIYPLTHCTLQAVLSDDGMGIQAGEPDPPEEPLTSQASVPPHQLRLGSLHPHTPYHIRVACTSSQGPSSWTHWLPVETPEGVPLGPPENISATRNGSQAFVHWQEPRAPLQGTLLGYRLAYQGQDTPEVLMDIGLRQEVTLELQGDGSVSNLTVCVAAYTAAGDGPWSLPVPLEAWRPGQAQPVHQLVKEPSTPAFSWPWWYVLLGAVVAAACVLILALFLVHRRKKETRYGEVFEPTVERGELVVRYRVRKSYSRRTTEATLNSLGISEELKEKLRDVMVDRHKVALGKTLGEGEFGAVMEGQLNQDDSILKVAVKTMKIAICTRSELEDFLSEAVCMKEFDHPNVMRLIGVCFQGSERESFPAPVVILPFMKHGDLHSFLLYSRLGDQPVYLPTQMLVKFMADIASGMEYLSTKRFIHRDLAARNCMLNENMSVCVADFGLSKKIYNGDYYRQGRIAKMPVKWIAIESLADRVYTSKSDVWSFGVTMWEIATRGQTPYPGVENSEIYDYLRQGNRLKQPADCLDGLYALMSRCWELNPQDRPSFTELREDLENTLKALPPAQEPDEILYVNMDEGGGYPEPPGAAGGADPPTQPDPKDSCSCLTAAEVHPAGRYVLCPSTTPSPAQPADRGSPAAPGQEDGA

Chain of Serine/threonine-protein kinase PAK 6 (Homo sapiens) (Q9NQU5 whole entry, looked up): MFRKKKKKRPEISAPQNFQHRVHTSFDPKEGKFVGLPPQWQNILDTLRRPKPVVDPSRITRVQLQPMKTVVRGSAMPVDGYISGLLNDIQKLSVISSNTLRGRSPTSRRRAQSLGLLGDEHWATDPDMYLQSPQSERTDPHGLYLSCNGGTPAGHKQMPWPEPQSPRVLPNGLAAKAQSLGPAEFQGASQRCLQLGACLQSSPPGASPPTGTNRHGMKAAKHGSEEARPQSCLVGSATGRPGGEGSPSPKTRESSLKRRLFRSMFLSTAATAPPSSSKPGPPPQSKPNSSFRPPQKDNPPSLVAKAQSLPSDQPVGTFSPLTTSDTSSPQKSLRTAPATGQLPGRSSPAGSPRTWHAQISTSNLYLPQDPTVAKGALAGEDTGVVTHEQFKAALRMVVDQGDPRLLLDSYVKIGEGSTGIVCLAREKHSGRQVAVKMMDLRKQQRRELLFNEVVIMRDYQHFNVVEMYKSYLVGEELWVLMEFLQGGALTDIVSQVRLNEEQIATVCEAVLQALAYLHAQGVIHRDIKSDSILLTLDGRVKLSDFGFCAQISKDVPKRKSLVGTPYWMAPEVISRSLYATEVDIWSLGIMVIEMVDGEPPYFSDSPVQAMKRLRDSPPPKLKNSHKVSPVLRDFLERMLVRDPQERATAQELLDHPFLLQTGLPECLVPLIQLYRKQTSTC

| SMILES | inhibition [1] [%] | inhibition [2] [%] | inhibition [3] [%] | inhibition [4] [%] | inhibition [5] [%] | inhibition [6] [%] | inhibition [7] [%] | inhibition [8] [%] | inhibition [9] [%] | inhibition [10] [%] | inhibition [11] [%] | inhibition [12] [%] | inhibition [13] [%] | inhibition [14] [%] | inhibition [15] [%] | inhibition [16] [%] | inhibition [17] [%] | inhibition [18] [%] | inhibition [19] [%] | inhibition [20] [%] |
| --- | --- | --- | --- | --- | --- | --- | --- | --- | --- | --- | --- | --- | --- | --- | --- | --- | --- | --- | --- | --- |
| CNC(=O)c1cc(-c2ccc(F)cc2)cc(-c2ccc(S(=O)(=O)N3CCCC3)cc2)c1N | -8.22 | 2.54 | 2.4 | 3.29 | 3.32 | 0.22 | 0.79 | 1.67 | 1.16 | 2.5 | 2.16 | 3.15 | 4.16 | 3.12 | 5.19 | 1.91 | 2.88 | 2.17 | 3.71 | -5.35 |
| CNC(=O)c1cncc(/C=C/c2ccccc2Cl)c1 | 3.32 | -0.16 | 14.2 | 2.14 | 24.1 | 3.34 | 20 | 1.38 | 17.3 | 0.79 | 8.51 | 3.01 | 27 | 7.06 | 33.6 | 0.91 | 0.92 | 4.13 | 21.1 | 4.02 |
| Cc1cccc(Nc2ncc(-c3ccccc3)o2)c1 | 4.48 | -0.07 | 8.14 | 5.02 | 19.4 | 2.38 | 21.6 | 2.49 | 13.4 | 2.39 | 5.99 | 3.68 | 19.5 | 4.34 | 14.2 | 3.9 | 4.76 | 3.13 | 18 | -1.8 |
| [O-][S+]1CCN(Cc2ccc(-c3ccc4ncnc(Nc5ccc(OCc6cccc(F)c6)c(Cl)c5)c4c3)o2)CC1 | -3.68 | 3.89 | 6.86 | 5.46 | 5.91 | 1.58 | 7.69 | 5.02 | 6.64 | 2.49 | 3.02 | 4.31 | 4.49 | 2.52 | 5.75 | 3.34 | 7.82 | 1.01 | 7.14 | -4.66 |
| Nc1nc(-c2ccc(F)cc2)c(-c2ccc3ncccc3n2)s1 | -1.32 | 6.26 | 16.1 | 6.76 | 24.2 | 2.61 | 20.2 | 6.38 | 25.9 | 5.1 | 6.49 | 9.13 | 26.9 | 9.42 | 27.8 | 3.27 | 5.68 | 6.71 | 20.1 | -5.15 |
| CN1CCC(n2cnc(-c3ccc(F)cc3)c2-c2ccnc(Nc3ccccc3)n2)CC1 | -6.61 | 2.58 | 4.56 | 4.83 | 13.6 | 0.84 | 10.2 | 3.66 | 9.15 | 1.45 | 4.98 | 3.47 | 9.91 | 1.69 | 11 | 1.58 | 2.39 | 3.42 | 10.2 | -2.82 |
| CCCN(CCS(C)(=O)=O)Cc1ccc(-c2ccc3ncnc(Nc4ccc(OCc5cccc(F)c5)c(Cl)c4)c3c2)o1 | 0.49 | 2.99 | 2.9 | 3.87 | 1.99 | 3.22 | 3.73 | 3.51 | 3.02 | 1.81 | 2.18 | 3.73 | 3.01 | 6.06 | 6.41 | 1.67 | 4.89 | 7.3 | 5.25 | -1.63 |
| COc1ccc(-c2cc(-c3c[nH]nc3-c3ccccn3)ccn2)cc1 | -3.15 | 9.84 | 40.9 | 20.2 | 64.2 | 15.3 | 63.3 | 10.8 | 41 | 3.29 | 5.41 | 12.3 | 48.3 | 14.1 | 59.8 | 3.73 | 5.23 | 3.35 | 35.6 | -6.83 |
| COc1ccc2c(-c3ccnc(Nc4cccc(OC(F)(F)F)c4)n3)cnn2n1 | 6.82 | 3.39 | 4.4 | 3.04 | 15.7 | 1.37 | 11.9 | 4.44 | 9.67 | 0.99 | 6.33 | 4.09 | 8.45 | 4.8 | 17 | 2.4 | 5.73 | 4.05 | 19.1 | -4.17 |
| c1ccc(COc2ccc(Nc3ncnc4ccc(-c5ccco5)cc34)cc2)cc1 | 1.25 | -0.69 | 0.29 | 0.16 | 0.64 | 0.39 | 2.41 | 0.54 | 0.07 | 1.64 | 1.49 | 0.09 | 0.37 | 2.97 | 1 | 1.38 | 2.45 | 2.41 | 4.34 | 0.76 |
| c1cc(-c2cnn3nc(N4CCOCC4)ccc23)nc(NC2CC2)n1 | 6.8 | 2.12 | 3.25 | 3.02 | 5.18 | 3.02 | 4.81 | 2.61 | 6.62 | 2.17 | 2.55 | 3.63 | 6.41 | 3.71 | 13.7 | 2.05 | 9.86 | 3.73 | 9.11 | -3.58 |
| COC(=O)Nc1nc2ccc(Oc3ccc(NC(=O)Nc4cccc(Cl)c4)cc3)cc2[nH]1 | -1.03 | 3.36 | 8.54 | 15.3 | 40.9 | 37.5 | 56.3 | 35.7 | 59.7 | 23.3 | 42.4 | 7.43 | 22 | 6.59 | 13.3 | 1.45 | 2.26 | 12.3 | 28.8 | -5.74 |
| CC1=C(C(=O)Nc2cc(Cl)c3[nH]ncc3c2)C(c2ccc(C(F)(F)F)cc2)CC(=O)N1 (stereo not given) | -3.39 | 3.18 | 3.01 | 4.1 | 2.88 | 1.43 | 4.53 | 4.06 | 4.83 | 2.02 | 3.3 | 3.38 | 4.41 | 2.62 | 1.72 | 2.22 | 2.26 | 3.63 | 3.51 | -4.79 |
| CCn1c(-c2nonc2N)nc2cnc(Oc3cccc(NC(=O)c4ccc(N(C)C)cc4)c3)cc21 | -2.65 | 0.6 | 9.02 | 0.27 | 1.9 | -1.02 | 4.81 | 2.14 | 1.78 | 1.38 | 1.03 | 2.77 | 6.27 | 1.77 | 3.99 | 0.57 | 1.96 | 2.48 | 2.42 | -3.9 |

From ChEMBL document CHEMBL1961873, “Compounds: GSK PKIS; Assays: Nanosyn kinase panel” (2012)
